From PubChem BioAssay
RORg inh: qHTS for inhibitors of ROR gamma transcriptional activity; actives 5.4% (n = 310,000); Drosophila S2 Gal4-RORgamma UAS-luciferase reporter, 20 h; Potency, µM (top dose mostly 53.6 µM), for the others: top-dose activity change, negative = inhibition, most hits filed as inhibitors; Nuclear receptor ROR-gamma (Mus musculus), P51450; note: % is set by controls: 0 for no effect and ±100 for the full control effect; nearly all actives have a fitted effect of over 60% in size
Target sequence (P51450 whole entry, looked up, the tested form may be a part): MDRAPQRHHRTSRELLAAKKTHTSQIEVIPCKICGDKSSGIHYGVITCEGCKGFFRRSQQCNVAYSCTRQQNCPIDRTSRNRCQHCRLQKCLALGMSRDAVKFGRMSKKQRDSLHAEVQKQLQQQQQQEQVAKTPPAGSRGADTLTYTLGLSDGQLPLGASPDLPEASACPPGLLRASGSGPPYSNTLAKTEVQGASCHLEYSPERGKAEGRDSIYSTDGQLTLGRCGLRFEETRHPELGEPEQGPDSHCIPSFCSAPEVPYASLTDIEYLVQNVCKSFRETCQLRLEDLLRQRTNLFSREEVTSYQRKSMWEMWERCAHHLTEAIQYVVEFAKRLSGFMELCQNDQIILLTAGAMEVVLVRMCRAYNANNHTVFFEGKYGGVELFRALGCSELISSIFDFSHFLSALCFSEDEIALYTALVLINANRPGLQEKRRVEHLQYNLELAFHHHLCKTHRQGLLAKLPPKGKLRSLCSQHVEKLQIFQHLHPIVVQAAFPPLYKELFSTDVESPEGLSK
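A Gal4/UAS one-hybrid system in insect cells: metallothionein-promoter Gal4–ROR gamma fusion plus Photinus luciferase reporter. Copper sulfate 700 uM final, 20 hr ambient incubation, luminescent detection after 10 min with reagent.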
S2 tox: Viability Counterscreen for Primary qHTS for Inhibitors of ATXN expression; S2 cells (HEK-293 line with an ATXN2-luciferase reporter) viability, CellTiter-Fluor protease fluorescence, 24 h; Potency, µM (top dose mostly 56.7 µM), most hits filed as cytotoxic; actives 0.49% (n = 400,000); note: nearly all actives have a fitted effect of over 40% in size
ATXN2 expr inh: Primary qHTS for Inhibitors of ATXN expression; HEK-293 ATXN2-luciferase reporter, luminescence, 24 h; AID 1745845, 2022; Potency, µM (doses to about 57 µM), inactives show top-dose activity change, negative = inhibition, hits mostly inhibitors; actives 0.72% (n = 360,000); note: % is set by controls: 0 for no effect and ±100 for the full control effect; nearly all actives have a fitted effect of over 55% in size
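qHTS (up to 57 uM final) was run with 24 h compound exposure of reporter cells at 37 °C. Each well was multiplexed: SteadyGlo luminescence measured ATXN2-luciferase expression after a fluorogenic Gly-Phe-AFC viability readout (25 uM final).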
Gal4-VP16 FLuc: VP16 counterscreen qHTS for inhibitors of ROR gamma transcriptional activity; Drosophila S2 Gal4-VP16 UAS-luciferase, luminescence, 20 h; Potency, µM (top dose mostly 53.6 µM), inactives show at the highest dose activity, negative = inhibition, actives largely listed as inhibitors; actives 3.5% (n = 310,000);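 note: Gal4-VP16 expression switched on by copper sulfate through the metallothionein promoter; % is set by controls: 0 for no effect and ±100 for the full control effect; nearly all actives have a fitted effect of over 50% in size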
TGFb SMAD3 inh: qHTS for Inhibitors of TGF-b | actives 1.2% (n = 410,000) | HepG2 CAGA-GFP TGF-b/SMAD3 reporter, GFP fluorescence, 18 h; TGF-beta stimulated, 500 pg/mL final | Potency, µM (series often up to 46.1 µM), for the others: at the top dose activity, negative = inhibition, actives largely listed as inhibitors; note: % is set by controls: 0 for no effect and ±100 for the full control effect; nearly all actives have a fitted effect of over 65% in size
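HEPG2 CAGA-GFP reporter cells (1000/well, DMEM with 1% FBS) received compounds, then recombinant TGF-beta at 500 pg/mL final for 18 hours at 37 degrees C. Per-cell GFP summed per well was normalised to unstimulated and stimulated DMSO controls before curve fitting.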
HepG2 tox: qHTS for Inhibitors of TGF-b: Cytotox Counterscreen; HepG2 CAGA-GFP viability, ATP luminescence, 18 h; Potency, µM (highest dose often 46.1 µM), without a hit: at the highest dose activity change, negative = cytotoxicity, usual class: cytotoxic; actives 0.76% (n = 410,000)
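CellTiter-Glo luminescence gave cytotoxicity after 18 hours at 37 degrees C. The cells were HepG2 CAGA-GFP in 1% FBS DMEM, stimulated with 500 pg/mL TGF-beta after compound addition. %Activity was normalised to no-cell wells (complete cell-killing) and DMSO (no toxicity), and curves were fitted and classified.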
Starred values were filed as active, the others as inactive; i = inactive; ? = inconclusive; · = no result given; [ ] = another dose, or the depositor's remark. Most compounds without a hit are left out; they make up all but 6.3% or so of the library. Calls come from the whole dose curve; as a rule, active = well fitted curve in the direction sought with a large enough effect; inconclusive = small, poorly fitted or top-dose-only effect, or another doubt; inactive = no such curve, though single readings can be large; an effect the other way counts as inactive or inconclusive. Potency is the fitted concentration of half-maximal effect.

SMILES | RORg inh | S2 tox | ATXN2 expr inh | Gal4-VP16 FLuc | TGFb SMAD3 inh | HepG2 tox
CCOc1ccc(NS(=O)(=O)c2cc(OC)ccc2OC)cc1 | -2.1% | i | 2.3% | 2.1% | -3.2% | -7.8%
S=C(NCCN1CCOCC1)N/N=C/c1ccccc1 | 12.6µM* | i | 3.5% | ? | -19.0% | -1.4%
O=c1c(O)c(-c2cccc(O)c2)oc2ccccc12 | ? | · | · | 1.5% | · | ·
COc1ccc2c(c1)CCC/C2=N/OC(=O)c1ccccc1OC | 3.8% | i | · | 1.8% | 7.2% | 3.3%
C=CCN=c1scc(-c2ccc(F)cc2)n1/N=C/c1ccccn1 | 8.91µM* | i | 6.3% | 11.2µM* | ? | -39.9%
CC(C)C[C@H](NC(=O)c1nc[nH]c1C(=O)NCC(=O)OC(C)(C)C)C(=O)OCc1ccccc1 | 3.98µM* | i | -14.2% | 17.8µM* | 11.2µM* | -49.5%
CC(=O)Nc1cc(C(=O)N2CCN(C(=O)c3ccco3)CC2)cc2ncn(CCc3ccccn3)c12 | · | i | · | · | · | ·
CCOC(=O)c1c(NC(=O)CCCOc2ccc(C(C)(C)C)cc2)sc2c1CCCC2 | · | i | 3.0% | · | 2.5% | 10.2%
Cc1ccc(F)cc1NC(=O)CCc1c(C)nn(-c2ccc(N3CCCCC3)nn2)c1C | -11.6% | i | 23.1% | -0.1% | 7.3% | -2.8%
O=C(CN(C1CCCCC1)S(=O)(=O)c1ccccc1)NCC1CCCO1 (stereo not drawn) | 2.3% | i | -7.9% | 0.9% | 6.1% | -1.3%
O=C(NC(=S)NCC1CCCO1)c1cccs1 (stereo not drawn) | 14.1µM* | i | 8.1% | ? | 7.1% | -31.7%
O=C1c2ccccc2C(=O)C12OC2c1cccc2ccccc12 (stereo not drawn) | ? | i | -18.3%[11.3 µM] | 14.1µM* | -7.0% | 6.8%
Cc1cc(NC(=O)CN2C(=O)c3cccnc3Sc3ccccc32)ccc1Br | · | i | 19.4% | · | -9.3% | -28.2%
CC(C)(C)CC(=O)NC(=S)N1CCCCCC1 | 7.94µM* | i | 5.2% | ? | -11.3% | -9.1%
Cc1nn(-c2nc3ccccc3[nH]2)c(N)c1-c1ccc(Cl)cc1 | 1.26µM* | i | 1.2% | 3.16µM* | ? | -40.4%
NC(COCc1ccccc1)c1csc(Nc2cc(NCCCO)ncn2)n1 (stereo not drawn) | · | i | 16.4% | · | -5.4% | -4.1%
COc1ccccc1N1CCN(c2c(CN3CCCC3)c(=O)oc3ccccc23)CC1 | · | i | -14.4% | · | -20.1% | -20.6%
COc1ccc(NC(=O)C(NC(=O)c2ccc(=O)[nH]c2)c2ccccc2)cc1 (stereo not drawn) | -5.1% | i | -0.4% | -12.5% | 6.2% | 34.8%
FC(F)(F)c1ccccc1-c1nc(Nc2ccncc2)c2ccccc2n1 | 11.2µM* | · | · | ? | · | ·
C1=C(c2ccco2)N2CCN=C2S1 | -5.5% | i | -6.0% | -13.7% | -10.6% | -13.8%
CCCN(Cc1ccccc1)C(=S)Nc1ccc(OCC)cc1 | 10µM* | i | 32.1% | -22.2% | -22.8% | 0.4%
O=C(/C=C/c1ccccc1)CC(O)(c1ccccc1)C(F)(F)C(F)F (stereo not drawn) | ? | ? | ? | ? | 12.6µM* | -84.2%
Cc1cc(Nc2cccc(Cl)c2)nc2ccc(NC(=O)c3cccnc3)cc12 | · | i | ? | · | 15.8µM* | 12.6µM*
Cc1ccc(S(=O)(=O)N2CCN(CC(=O)N3CCCC3)CC2)c(C)c1 | · | · | -17.4% | · | 5.7% | 3.5%
CN(C)c1ccc(NC(=S)c2ccccn2)cc1 | 0.282µM* | i | ? | 0.631µM* | ? | -46.5%
SMILES | RORg inh | S2 tox | ATXN2 expr inh | Gal4-VP16 FLuc | TGFb SMAD3 inh | HepG2 tox
C=C1C=C(C(F)F)n2ncc(C(=O)N3CCCCC3)c2N1 | · | · | · | · | 2.4% | 17.1%
COc1ccc(C2C(C(=O)Nc3ccc(C)cc3C)=C(C)Nc3nc4ccccc4n32)c(OC)c1 (stereo not drawn) | · | i | -0.8% | · | -18.7% | -7.9%
Nc1nc(Nc2ccc(S(N)(=O)=O)cc2)nn1C(=O)c1c(F)cccc1F | · | · | 12.2µM* | · | · | ·
Cc1ccc(C(c2cc(Cl)c3cccnc3c2O)N2CCN(C)CC2)cc1 (stereo not drawn) | 1.26µM* | i | ? | 0.708µM* | ? | -2.8%
CC(=O)Nc1nnc(-c2ccco2)o1 | -19.1% | i | -4.0% | 5.5% | -1.0% | 19.1%
Cc1cc(NC(=O)CCS(=O)(=O)c2ccc3c(c2)NC(=O)C(C)S3)ccc1Br (stereo not drawn) | 14.6% | i | · | -4.9% | 11.2µM* | -66.3%
C#CC[N+](C)(C)CCCCCCCCCC | ? | i | ? | -2.8% | ? | -37.2%
Cc1cc(C)n(-c2nc(N(C)C)nc(N(C)C)n2)n1 | 2.82µM* | i | -6.8% | 7.08µM* | -5.4% | -1.0%
OC(CNCC1CCCO1)Cn1c2ccc(Cl)cc2c2cc(Cl)ccc21 (stereo not drawn) | -10.6% | ? | ? | -12.3% | ? | -100.4%
Cc1cccc(C)c1C(O)c1ncc(-c2cccc(F)c2)[nH]1 (stereo not drawn) | · | i | 8.4% | · | 0.4% | -4.8%
CCOc1ccc(N2C(=O)CC(Sc3nc4ccc(OCC)cc4s3)C2=O)cc1 (stereo not drawn) | · | i | -33.7% | · | 10.0% | 13.6%
CN1C(=O)CC(C)(c2ccccc2)C1=O (stereo not drawn) | · | i | 5.9% | · | · | ·
COc1ccc(C(=O)NC(=S)N2CCNC(=O)C2)cc1Br | 15.8µM* | i | · | ? | -12.0% | 15.5%
Cc1oc2c(c1C(=O)NCc1cccnc1)C(=O)c1ccccc1C2=O | ? | 2.82µM* | 2.82µM* | 4.47µM* | 0.282µM* | 0.447µM*
